A selection: hits, their analogues and other compounds. The true share with any hit is near 3.2%.
PHOSPHO1 inh – blocks human PHOSPHO1 phosphatase activity; 290,000 tested, 1.1% active; Q8TCT1; AID 1565; inhibition, % at 13.3 µM; recombinant PHOSPHO1, absorbance phosphatase assay; in the data active = inhibition above about 60%
CHT allo act – human CHT allosteric activation; 310,000 tested, 0.49% active; CHT-expressing cells, membrane potential dye, choline EC20; hits give high values; LV-AA mutant CHT in HEK293 cells; Q9GZV3; B-score at 10 µM; AID 488977;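 active = initial fluorescence not abnormally high and integrated response B-score, plate-corrected, over 3 SD above library mean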
Target sequence (Q9GZV3 whole entry, looked up): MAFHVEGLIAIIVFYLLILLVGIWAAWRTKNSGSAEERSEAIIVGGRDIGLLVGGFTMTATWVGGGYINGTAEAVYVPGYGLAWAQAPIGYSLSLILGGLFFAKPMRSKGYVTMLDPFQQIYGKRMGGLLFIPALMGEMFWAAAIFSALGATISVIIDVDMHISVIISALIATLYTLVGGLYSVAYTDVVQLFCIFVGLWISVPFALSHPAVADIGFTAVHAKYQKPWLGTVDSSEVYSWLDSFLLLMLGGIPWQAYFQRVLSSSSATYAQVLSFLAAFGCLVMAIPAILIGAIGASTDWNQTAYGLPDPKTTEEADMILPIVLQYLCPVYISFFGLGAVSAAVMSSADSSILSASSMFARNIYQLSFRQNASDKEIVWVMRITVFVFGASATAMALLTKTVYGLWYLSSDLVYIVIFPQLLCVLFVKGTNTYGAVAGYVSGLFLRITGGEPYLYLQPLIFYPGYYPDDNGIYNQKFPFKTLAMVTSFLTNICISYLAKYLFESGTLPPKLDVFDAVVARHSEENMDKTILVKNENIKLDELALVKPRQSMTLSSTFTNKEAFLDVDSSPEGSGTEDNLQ
CHT inh – inhibitors of human choline transporter CHT. Q9GZV3. CHT-expressing cells, membrane potential dye, choline response; hits give low values. B-score at 10 µM. 310,000 tested, 0.86% active. AID 488975;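 active = B-score over 3 SD under the library average, and starting fluorescence ratio not unusually high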;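 note: choline stimulus applied at its EC90 after an EC20 pre-addition; B-score computed on integrated fluorescence ratio after choline addition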
TMEM16A act – activates or potentiates the mouse TMEM16A chloride channel; Q8BHY3; HEK293 TMEM16A/YFP-H148Q/I152L, iodide quench fluorescence; hits give low values; B-score at 10 µM; 340,000 tested, 0.3% active; AID 623877;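 active = fluorescence-ratio B-score plate-corrected deviation score at least 3 library SD below zero, with starting fluorescence score within 5 deviations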;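 note: channel opened by trigger with iodide after compound preincubation; score built on the fluorescence ratio of max minus min over baseline; more negative score means more quench and so TMEM16A activation or potentiation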
ANO1 block – inhibitors of mouse TMEM16A calcium-activated chloride channel | Q8BHY3 | HEK293 TMEM16A/YFP iodide influx fluorescence, ionomycin | normalized B-score (activity score, 25-100; higher = stronger inhibition) at 10 µM | 310,000 tested, 1.2% active | AID 588511;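 active = ratio plate-corrected score three or more library SD toward inhibition, starting fluorescence score within five deviations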;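 note: score derived from kinetic fluorescence span divided by baseline fluorescence per well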
HDAC3 inhib – human HDAC3 inhibition. 320,000 tested, 0.15% active. AID 2718. inhibition, % at 8.3 µM. recombinant HDAC3, fluorogenic peptide/trypsin coupled, fluorescence; in the data active = inhibition above about 26%, passing the limit was not always enough
CHT activ conf – human CHT activation, confirmatory screen; shares compounds with CHT allo act; CHT-expressing cells, membrane potential dye fluorescence (FDSS); % of choline EC20–EC90 response window; HEK293 expressing CHT LV-AA mutant; choline added at its EC20; activation, % at 10 µM; 2,500 tested, 91% active;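 active = primary screen active, with duplicate mean activation above negative control mean plus 3 SD, cut at about 11% in these data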
HEK293 MP dye – CHT activator counter-screen hit in parental HEK293 cells; ratio readout change at 10 µM, hits read low; AID 623908; 2,500 tested, 62% active; membrane potential dye fluorescence (FDSS); measured after EC20 choline addition; shares compounds with CHT allo act;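 active = duplicate-averaged ratio beyond 3 SD from buffer wells, up or down, though filed actives are nearly all decreases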
Numbers without * were called inactive; i = inactive; . = no result given.

SMILES | PHOSPHO1 inh | CHT allo act | CHT inh | TMEM16A act | ANO1 block | HDAC3 inhib | CHT activ conf | HEK293 MP dye
Cn1c(=O)[nH]c(=O)c2c1nc(SCCN1CCCCC1)n2Cc1ccccc1 | 14 | 9.9* | i | i | i | 4 | 58* | -61*
Cc1ccccc1COC(=O)c1cc([N+](=O)[O-])ccc1N1CCOCC1 | 32 | i | i | i | i | 10 | . | .
CC(C)(C)C1=CC(=O)C(N2CCOCC2)=CC1=O | 2 | i | i | i | i | 3 | . | .
c1cncc(-c2nnc(SCc3nc4ccccc4[nH]3)o2)c1 | 14 | i | i | i | i | . | . | .
CC[n+]1c(C)sc2c(C)cc(C)cc21 | 26 | 7.8* | i | i | i | -1 | 62* | -60*
c1csc(-c2nc3nc4ccccc4nc3n2Cc2ccc3c(c2)OCO3)c1 | 11 | 8.7* | i | i | i | 3 | 15* | i
CCOc1ccc(-n2c(-c3ccc(OC)cc3)c[n+]3c2CCCCC3)cc1 | 4 | 6.4* | i | i | i | -4 | 41* | i
CCCn1c(-c2cccs2)nc2nc3ccccc3nc21 | 22 | i | i | i | i | -248 | . | .
C/C(=N\NC(=O)c1c(C)nc2ccccn12)c1ccco1 | 28 | 10* | i | i | i | -3 | 15* | i
N=c1n(CCN2CCCC2)c2ccccc2n1CC(O)c1ccco1 (centres undefined) | 25 | i | i | i | i | -10 | 38* | -25*
CCn1c(=S)sc2c(=O)n(CC(=O)NC(C)CCc3ccccc3)c(C)nc21 (centres undefined) | -8 | i | i | i | i | -9 | . | .
O=C(CCc1ccccc1)Nc1cc(NC(=O)CCc2ccccc2)cc(C(=O)O)c1 | 12 | i | i | i | i | 0 | . | .
CN(C)c1ccc(C(=S)N2CCCCC2)cc1Br | -1 | i | i | i | i | -8 | . | .
O=C(Nc1ccccc1)C1CCN(S(=O)(=O)c2cccs2)CC1 | . | . | . | i | . | . | . | .
CC(C)CC(c1nnnn1C(C)C)N1CCN(c2cccc(Cl)c2)CC1 (centres undefined) | 24 | i | i | i | i | -3 | 26* | i
COC(=O)C1=CN(Cc2ccccc2)C=C(C(=O)OC)C1c1ccc(O)c(OC)c1 | -37 | i | i | i | i | 3 | . | .
CN1Cc2c(N3CCOCC3)nc3sc(C#N)c(N)c3c2CC1(C)C | -19 | i | i | i | i | -6 | 50* | -55*
CCOC(=O)c1nnn2c1nc(N1CCN(C)CC1)c1ccccc12 | 12 | 8.6* | i | i | i | 7 | 58* | -67*
CCCCCCCCC1=NCCc2c1[nH]c1ccccc21 | -7 | i | i | i | i | 0 | 48* | i
CCN1CCN(c2cc3c(cc2F)c(=O)c(S(=O)(=O)c2ccccc2)cn3C)CC1 | 28 | 8.4* | i | i | i | -37 | 77* | -99*
O=C(N/N=C/c1c(F)c(F)c(F)c(F)c1F)c1cccc(S(=O)(=O)N2CCOCC2)c1 | -28 | i | i | i | i | 1 | . | .
Cc1cc(C[n+]2ccsc2N)c2ncccc2c1 | 4 | i | i | i | i | -6 | 43* | -52*
CN1CCN(c2nc(-c3cccnc3)nc3ccccc23)CC1 | 23 | 7.3* | i | i | i | -5 | 42* | -88*
Cc1nnc2ccc(N3CCN(c4ccccn4)CC3)nn12 | 5 | 7.2* | i | i | i | -5 | 53* | -51*
COc1ccccc1CN(Cc1cc2c(C)ccc(C)c2[nH]c1=O)Cc1nnnn1Cc1ccco1 | 20 | 6.4* | i | i | i | -7 | 17* | i
SMILES | PHOSPHO1 inh | CHT allo act | CHT inh | TMEM16A act | ANO1 block | HDAC3 inhib | CHT activ conf | HEK293 MP dye
Nc1nc(CSc2ncn[nH]2)nc(Nc2ccc(F)cc2)n1 | -18 | i | i | i | i | -1 | . | .
CSc1cccc(NC(=S)N(CCC(C)C)C2CCN(C(C)C)CC2)c1 | -22 | i | i | i | i | 2 | . | .
CN(C)C1=NC[C@H](Cc2ccccc2)N1CCCCc1ccccc1 | . | i | i | i | i | -3 | 16* | i
O=C(CSc1nnc(NC(=O)c2c(F)cccc2F)s1)NCc1ccccc1 | -22 | i | i | i | i | 0 | . | .
Cc1cc2[nH]c(=O)c(=O)[nH]c2cc1S(=O)(=O)Nc1ccccc1F | -9 | 7.7* | i | i | i | . | 3 | i
C[C@H]1CCC(=O)N([C@H](COc2ccccc2)Cc2ccccc2)CC1 | -24 | 6.3* | i | i | i | 2 | 40* | i
CC(=O)Nc1ccc(S(=O)(=O)NC2=C(N3CCN(c4ccc(F)cc4)CC3)C(=O)c3ccccc3C2=O)cc1 | 28 | i | i | i | i | -2 | . | .
CN(C)C(CNC(=O)c1ccc(NC(=O)c2cccs2)cc1)c1ccccc1 (centres undefined) | 22 | i | i | i | i | -5 | . | .
O=C(NC1CCCC1)C(c1ccncc1)N(C(=O)c1ccco1)c1ccc(F)c(Cl)c1 (centres undefined) | 8 | i | i | i | i | 2 | . | .
CCOC(=O)C1(Cc2ccccc2C)CCCN(C(=O)c2ccccn2)C1 (centres undefined) | 11 | i | i | i | i | 1 | . | .
OC(CN1CCN(c2cccc(Cl)c2)CC1)c1ccccc1 (centres undefined) | 50 | i | i | i | i | -8 | . | .
N#CCCn1c(O)c(N=NC(=O)CNC(=O)c2cccs2)c2ccccc21 | 42 | i | i | i | i | . | . | .
Cc1nc2ccc(Br)cc2c2c1CC(CO)O2 (centres undefined) | 38 | 6.9* | i | i | i | 12 | 53* | -53*
COc1ccc([C@@H]2CC=C(C(=O)O)[C@H](c3ccc(F)cc3)N2S(=O)(=O)c2ccc(C)cc2)cc1OC | . | i | i | i | i | 3 | . | .
Cc1noc(C)c1C(=O)OCC(=O)Nc1cc(Cl)ccc1Oc1ccccc1 | -7 | 6.7* | i | i | i | 1 | 28* | i
O=C(CCl)Nc1cc(SCC(O)CO)cc([N+](=O)[O-])c1 (centres undefined) | 16 | . | . | i | . | . | . | .
